{
  "source": "PubChem BioAssay AID1851",
  "about": "(National Center for Advancing Translational Sciences (NCATS), 2009)",
  "note": "The campaign covered roughly 16,000 compounds. About 5,700 (36%) were called active. Roughly 24% stayed inconclusive and do not appear here. Calls come from the whole dose curve; as a rule, active = well fitted curve in the direction sought with a large enough effect; inconclusive = small, poorly fitted or top-dose-only effect, or effect the other way; inactive = no such curve, though single readings can be large or run the other way. This is one part of the list. % is set by controls: 0 for no effect and ±100 for the full control effect.",
  "data": [
    {"molecular_target": "Cytochrome P450 1A2 (Homo sapiens) (UniProt P05177)", "sequence (P05177 whole entry, looked up)": "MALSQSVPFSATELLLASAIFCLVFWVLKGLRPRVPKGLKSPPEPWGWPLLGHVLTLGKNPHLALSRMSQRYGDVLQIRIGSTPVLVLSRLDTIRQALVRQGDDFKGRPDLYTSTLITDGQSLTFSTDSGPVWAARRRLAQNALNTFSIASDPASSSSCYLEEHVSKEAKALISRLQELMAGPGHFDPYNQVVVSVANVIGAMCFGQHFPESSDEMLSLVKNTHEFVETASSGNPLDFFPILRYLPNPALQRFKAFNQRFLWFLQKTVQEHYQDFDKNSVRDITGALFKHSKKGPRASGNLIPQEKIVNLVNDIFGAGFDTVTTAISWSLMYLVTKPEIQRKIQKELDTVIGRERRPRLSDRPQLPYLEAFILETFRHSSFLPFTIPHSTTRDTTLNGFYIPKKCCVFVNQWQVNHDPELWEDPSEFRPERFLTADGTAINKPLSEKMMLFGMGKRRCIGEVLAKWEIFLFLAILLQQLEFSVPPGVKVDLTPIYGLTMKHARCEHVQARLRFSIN", "assay": "Cytochrome panel assay with activity outcomes", "conditions": "recombinant CYP, pro-luciferin dealkylation, luminescence, p450-cyp1a2; series mostly up to 57.1 µM; activity, negative = inhibition: at the top concentration", "values": [
      {"smiles": "CCCOc1ccc(C(=O)OCCN(CC)CC)cc1N", "AC50": "5.01 µM (active)"},
      {"smiles": "COc1ccc(O[C@H]2C=C[C@@H](c3ccccc3)O[C@@H]2CO/N=C(\\C)CCN2CCCCc3nc(C)c(C)cc32)cc1", "activity, negative = inhibition": "0.173% [at 11.4 µM] (inactive)"},
      {"smiles": "Cc1ccc(C(=O)N2C3C=CC(C3)C2(C(F)(F)F)C(F)(F)F)cc1", "note": "(stereo not drawn)", "activity, negative = inhibition": "-9.14% (inactive)"},
      {"smiles": "O=C(Nc1nnc(SCc2ccc(Cl)cc2Cl)s1)C1COc2ccccc2O1", "note": "(stereo not drawn)", "activity, negative = inhibition": "-14.7% (inactive)"},
      {"smiles": "O=C1c2ccccc2N[C@H](c2cc(Cl)cc(Cl)c2O)N1CCc1ccccn1", "activity, negative = inhibition": "5.81% [at 2.29 µM] (inactive)"},
      {"smiles": "CNC(=O)/C(C#N)=c1\\s/c(=C/C(=O)OC)c(=O)n1-c1ccccc1", "activity, negative = inhibition": "-4.92% (inactive)"},
      {"smiles": "Cc1noc(C)c1-c1nccc(NCc2cccnc2)n1", "AC50": "0.158 µM (active)"},
      {"smiles": "COc1cc(C2SCCCCCCCCCCSC(c3ccc(O)c(OC)c3)SCCCCCCCCCCS2)ccc1O", "note": "(stereo not drawn)", "activity, negative = inhibition": "-6.91% [at 2.29 µM] (inactive)"},
      {"smiles": "C[N+]1(CC(=O)OCCCc2ccccc2)CCOCC1", "activity, negative = inhibition": "9.57% (inactive)"},
      {"smiles": "O=C(Cc1ccccc1)N/N=C/c1cc(Br)c(Br)o1", "AC50": "2.24 µM (active)"},
      {"smiles": "COc1ccc(-c2nc3cnc(Nc4cccc(OC)c4)nc3n(CCC#N)c2=O)cc1", "AC50": "6.31 µM (active)"},
      {"smiles": "Cc1cc(N=Cc2c(CO)cnc(C)c2O)c(N=Cc2c(CO)cnc(C)c2O)cc1C.[Zn]", "activity, negative = inhibition": "-10.4% [at 2.29 µM] (inactive)"},
      {"smiles": "CN(C(=O)c1c(O)c2ccccc2n(C)c1=O)c1ccccc1", "activity, negative = inhibition": "-1.04% (inactive)"},
      {"smiles": "O=C(O)NCC1CCCCC1", "note": "(tested in a mixture with another compound)", "activity, negative = inhibition": "-10.2% [at 11.4 µM] (inactive)"},
      {"smiles": "O=C(Cc1ccccc1)N/N=C\\c1ccc(Br)o1", "AC50": "4.47 µM (active)"},
      {"smiles": "C1CCc2nnnn2CC1", "activity, negative = inhibition": "-4.71% [at 25.6 µM] (inactive)"},
      {"smiles": "COCC(=O)N1CCC[C@@]2(CCN(Cc3ccc(C#N)cc3)C2)C1", "activity, negative = inhibition": "0.305% (inactive)"},
      {"smiles": "CC(=O)N1CCC2(CC1)CCN(C(c1ccccc1)c1ccccc1)CC2", "activity, negative = inhibition": "-3.22% (inactive)"},
      {"smiles": "FC(F)(F)c1ccccc1-c1nc(N2CCNCC2)c2ccccc2n1", "AC50": "10 µM (active)"},
      {"smiles": "CN(C(=O)c1cnc(N2CCN(c3ncccn3)CC2)c2ccccc12)c1ccc(Cl)cc1", "AC50": "15.8 µM (active)"},
      {"smiles": "C[C@@H](COc1ccc(/C=C\\c2ccccc2)cc1)[N+](C)(C)C", "AC50": "inactive"},
      {"smiles": "NC(=O)Nn1c(CCC(=O)O)ccc1-c1ccc(F)cc1", "activity, negative = inhibition": "7.9% (inactive)"},
      {"smiles": "CC(=O)OC[C@@H]1O[C@H](C/C=N\\OC[C@@H](C)[C@H](OCc2ccccc2)C(C)C)C=C[C@@H]1OC(C)=O", "activity, negative = inhibition": "-2.33% [at 11.4 µM] (inactive)"},
      {"smiles": "CS(=O)(=O)N1CCC2(CCCN(C(c3ccccc3)c3ccccc3)C2)CC1", "activity, negative = inhibition": "-13.9% (inactive)"},
      {"smiles": "Cc1nc(S(=O)(=O)NC2CCCCC2)c(C#N)c(C)c1Cl", "AC50": "10 µM (active)"},
      {"smiles": "CN1CCN(C2CC(=O)N(Cc3ccc(N4CCCC4=O)cc3)C2=O)CC1", "note": "(stereo not drawn)", "activity, negative = inhibition": "8.84% (inactive)"},
      {"smiles": "COc1ccccc1OCCCCCc1c(C)n[nH]c1C", "AC50": "1.78 µM (active)"},
      {"smiles": "Cc1ccc(-c2cccc(OC(=O)c3ccccc3F)c2)cc1", "AC50": "1.26 µM (active)"},
      {"smiles": "COc1cccc(-c2nccc(NCc3ccc(OC)cc3OC)n2)c1", "AC50": "1 µM (active)"},
      {"smiles": "Cc1cnc(CNc2ncncc2-c2c(C)noc2C)cn1", "activity, negative = inhibition": "-8.28% (inactive)"},
      {"smiles": "NCCCc1ccc2oc3ccccc3c2c1", "AC50": "0.0316 µM (active)"},
      {"smiles": "O=c1cc(N2CCCCC2)c(-c2ccccc2)nn1Cc1ccccc1Cl", "AC50": "1.26 µM (active)"},
      {"smiles": "CO[C@H]1OC[C@@]2(C)[C@@H]3C4=C(CN2C(=O)OC(C)(C)C)[C@H](C)[C@H](CO)[C@H](CO)[C@H]4CC[C@H]13", "activity, negative = inhibition": "-18.6% (inactive)"},
      {"smiles": "Cc1sc(N/N=C/c2cccnc2)nc1-c1ccccc1", "AC50": "0.0631 µM (active)"},
      {"smiles": "COCCn1nc2cc(C(=O)NCC34CC5CC(CC(C5)C3)C4)ccc2c1OC", "AC50": "inactive"},
      {"smiles": "Cc1ccccc1/C=N\\NC(=O)c1csnn1", "AC50": "1 µM (active)"},
      {"smiles": "Cc1nn(C(=O)c2ccco2)c(C)c1Sc1ccccc1", "AC50": "15.8 µM (active)"},
      {"smiles": "Cc1ccc(C(=O)O)cc1N1C(=O)c2cccc3cc(Br)cc(c23)C1=O", "activity, negative = inhibition": "-9.48% (inactive)"},
      {"smiles": "Nc1ccc(S(=O)(=O)Nc2ccccn2)cc1", "activity, negative = inhibition": "-9.64% [at 25.6 µM] (inactive)"},
      {"smiles": "CCCC[C@@H]1C[C@H]1C(NC(=O)c1ccco1)c1ccc(Cl)cc1", "note": "(stereo partly drawn)", "AC50": "0.794 µM (active)"},
      {"smiles": "O[C@@H](C1=C/C(=C\\c2ccncc2)c2ccccc21)c1ccncc1", "AC50": "0.1 µM (active)"},
      {"smiles": "CCOC(=O)CSc1nc2ccccc2c(=O)n1CC1CCC(C(=O)NCc2ccco2)CC1", "note": "(stereo not drawn)", "activity, negative = inhibition": "3.61% (inactive)"},
      {"smiles": "COC(=O)c1ccc(-n2cncn2)c(F)c1", "AC50": "0.708 µM (active)"},
      {"smiles": "N#Cc1cccc(-c2cc(NCc3cccnc3)ncn2)c1", "AC50": "0.0398 µM (active)"},
      {"smiles": "O=C(O)CSc1cc(-c2ccccc2)nc2ccccc12", "activity, negative = inhibition": "-4.67% [at 2.29 µM] (inactive)"},
      {"smiles": "C/C(=N\\O)c1cccc[n+]1Cc1ccccc1", "activity, negative = inhibition": "-0.979% [at 11.4 µM] (inactive)"},
      {"smiles": "CCCNc1[nH]c(=O)n(C)c(=O)c1N=O", "activity, negative = inhibition": "0.913% (inactive)"},
      {"smiles": "Cc1ccc(C2/C(=C(/O)c3ccccc3)C(=O)C(=O)N2CCN2CCOCC2)o1", "note": "(stereo not drawn)", "activity, negative = inhibition": "-25.3% (inactive)"},
      {"smiles": "CCCN(C(=S)Nc1ccccc1)C1CCS(=O)(=O)C1", "note": "(stereo not drawn)", "activity, negative = inhibition": "-20.8% (inactive)"},
      {"smiles": "Cc1c(NC(=O)Cn2ccc([N+](=O)[O-])n2)c(=O)n(-c2ccccc2)n1C", "activity, negative = inhibition": "-9.17% (inactive)"},
      {"smiles": "O=C(c1ccc2ncsc2c1)N1CCN(c2ccc(O)cc2)CC1", "activity, negative = inhibition": "-16.1% (inactive)"},
      {"smiles": "O=C(O)c1ccc(C(=O)c2ccccc2C(=O)O)cc1C(=O)O", "activity, negative = inhibition": "2.76% [at 11.4 µM] (inactive)"},
      {"smiles": "C#CCCCO/N=C1/C[C@@H](O)[C@@H](O)[C@@H]2[C@@H]3C(=O)N(CCC(=O)OCC)C(=O)[C@H]3CC[C@@H]12", "activity, negative = inhibition": "-0.481% [at 11.4 µM] (inactive)"},
      {"smiles": "COc1cccc(CNc2ccc(F)c(Cl)c2)c1O", "activity, negative = inhibition": "-22.8% (inactive)"},
      {"smiles": "CC(=O)CC(=O)Nc1ccc2ccccc2c1", "AC50": "2 µM (active)"},
      {"smiles": "CCNS(=O)(=O)c1ccc(NC(=O)c2cc(C(F)(F)F)nn2C)cc1", "AC50": "inactive"},
      {"smiles": "O=C(NCCc1ccc(Cl)cc1)Nc1cccc(Cl)c1", "AC50": "4.47 µM (active)"},
      {"smiles": "N#Cc1c(Cl)cccc1-n1ccnc1", "AC50": "1 µM (active)"},
      {"smiles": "Nc1ccn([C@@H]2CC[C@H](CO)O2)c(=O)n1", "activity, negative = inhibition": "-8.58% [at 25.6 µM] (inactive)"},
      {"smiles": "COc1cccc(C(=O)Nc2cc(C(F)(F)F)ccc2Cl)c1", "AC50": "2.51 µM (active)"},
      {"smiles": "O=C(NNC(=O)C1CCN(S(=O)(=O)c2ccc(Cl)cc2)CC1)c1ccc(Cl)cc1", "activity, negative = inhibition": "10.9% (inactive)"},
      {"smiles": "COCCn1c(=O)c(-c2cc(F)cc(F)c2)nc2cncnc21", "AC50": "2 µM (active)"},
      {"smiles": "Cc1cc(N2C(=O)C(O)=C(C(=O)c3cccs3)C2c2cccc(O)c2)no1", "note": "(stereo not drawn)", "activity, negative = inhibition": "-1.3% (inactive)"}
    ]}
  ]
}
